Experimental data taken from PubChem BioAssay (EPA / NIEHS).
Active and inactive are the calls of the source. Rule for the calls: active = hit-call score of the fitted dose curve at least 0.9, where 1 is the maximum; inactive = score below 0.9.

What follows are compounds tested on catalase (CAT), CAT (gene 847) (assay: LTEA_HepaRG_CAT: Life Technologies and Expression Analysis (LTEA) Assay for catalase (CAT) using HepaRG (AID 2283452;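 for AC50: TaqMan qRT-PCR signal normalized to ACTB GAPDH and POLR2A housekeeping genes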)). Settings: mRNA level, 48 h; actives raise or lower the signal.
Description: LTEA_HepaRG is a cell based, multiplexed-readout assay that uses HepaRG, a human liver cell line, with measurements taken at 48 hours after chemical dosing on a 96-well plate.LTEA_HepaRG_CAT is one of 102 assay component(s) measured in the LTEA HepaRG cell culture assay. It is a marker of Oxidative Stress.Data from the assay component LTEA_HepaRG_CAT was analyzed into 1 endpoint. This assay endpoint, LTEA_HepaRG_CAT, was analyzed with bidirectional fitting relative to DMSO as the negative control and baseline of activity. Using a type of inducible reporter, measures of mRNA induction for gain or loss-of-signal activity can be used to understand regulation of transcription factor activity. To generalize the intended target to other relatable targets, this assay endpoint is annotated to the catalase intended target family, where the subfamily is oxidative stress.
A total of 1060 chemcials from the ToxCast library were tested in eight-point concentration-response experiments. Cell culture and cytotoxicity assays were conducted at Thermo Fisher Scientific's Custom Services facility (Madison, WI). A single lot of human HepaRG cells (Thermo Fisher Scientific, Frederick, MD) was used for the cell culture experiments. 96-well format collagen type I coated plates of human HepaRG cells were prepared using established methods. Briefly, cryopreserved HepaRG cells were thawed, plated at a density of approximately 100,000 cells/well in HepaRG Thaw, Plate, and General Purpose media (HPRG770, Thermo Fisher Scientific), and incubated for 48 hours. 0.5% DMSO was selected as vehicle control to balance the requisite need of DMSO in HepaRG cultures to maintain differentiation (for example, baseline metabolism, proportions of hepatocytes vs. cholangiocytes), while enabling further hepatic receptor pathway activation (for example, PXR and CAR) in response to chemical exposure. 48 hours after plating, the culture medium was replaced with HepaRG Serum-Free Incudtion Media. Cells were exposed to each test chemical in duplicate and maintained in CO2 incubators for another 48 hours. Chemical plates were thawed to room temperature and 200x concentrations of treatment groups were prepared. 8-point conentration-reponse curves were made with the highest exposure at 100 uM, followed by half-log dilutions, all in 0.5% DMSO. Each test plate contained variouse controls, induction positive controls (1mM phenobarbital), cytotoxicity positive controls ([…] aflatoxin B1), vehicle controls (0.5% DMSO), and total lysis controls (0.5% DMSO). Cell morphology images were taken using an Essen IncuCyte FLR automated microscope, with six 96-well plates imaged in about 24 minutes. Images were captured and exported and JPEG files. Spent culture media was transfered to black-well plates for the LDH assay, and remaining media was sorted at -80 C for later use. Cells were treated with RLT buffer and frozen until shipped for gene expression analysis. Total RNA was isolated from the cell suspension in 75 uL of Buffer RLT (Qiagen, Germantown, MD 20874) by Quintiles/Expression Analysis (Durham, NC) using a custom isolation procedure. Total RNA from each plate well was transferred to a preamplification plate. Fluidigm's 96.96 Dynamic ArrayTM (Fluidigm, Amsterdam, the Netherlands) technology was used for gene expression analyses by quantitative reverse transcription polymerase chain reaction (qRT-PCR, performed by Quintiles/Expression Analysis, Durham, NC)89. Standard TaqManTM Assays (Applied Biosystems/ThermoFisher Scientific, Foster City, CA) were used to assess the expression of 93 genes selected based on their selectivity and sensitivity to important hepatic receptors known to be modulated by environmental chemicals; importance in human hepatocyte functionality; and hepatotoxicity. […]
With `CCN(CC)c1nc(C)cc(OP(=S)(OC)OC)n1` the outcome was “inactive”.
With `Clc1nc(Cl)nc(Nc2ccccc2Cl)n1` the outcome was “inactive”.
`Nc1cnn(-c2ccccc2)c(=O)c1Cl` was tested, and the outcome was “inactive”.
`O=P(O)(O)CCCl` was tested, and the outcome was “inactive”.
`CO/N=C(/C1=NOCCO1)c1ccccc1Oc1ncnc(Oc2ccccc2Cl)c1F` was tested, and the AC50 was 19.7 µM (active).
For `Cc1cnc(C2=NC(C)(C(C)C)C(=O)N2)c(C(=O)O)c1` (stereo not given), the outcome was “inactive”.
`CC1(C)CCC(=Cc2ccc(Cl)cc2)C1(O)Cn1cncn1` (stereo not given) was tested, and the outcome was “inactive”.
`C=C(C)CN(CC)c1c([N+](=O)[O-])cc(C(F)(F)F)cc1[N+](=O)[O-]` was tested, and the outcome was “inactive”.
In the case of `CCOP(=O)(OCC)Oc1nc(Cl)c(Cl)cc1Cl`, the AC50 is reported as 91.1 µM (active).
In the case of `CCOc1nc(C(Cl)(Cl)Cl)ns1`, the outcome is reported as “inactive”.
In the case of `CCOc1nc(F)cc2nc(S(=O)(=O)Nc3c(Cl)cccc3Cl)nn12`, the outcome is reported as “inactive”.
In the case of `CC1(C)C(C(=O)OC(C#N)c2cccc(Oc3ccccc3)c2)C1(C)C` (stereo not given), the outcome is reported as “inactive”.
In the case of `CC(C)Oc1cccc(NC(=O)c2ccccc2C(F)(F)F)c1`, the outcome is reported as “inactive”.
`O=C1C2CC=CCC2C(=O)N1SC(Cl)(Cl)Cl` (stereo not given) was tested, and the outcome was “inactive”.
`CN=C=S` was tested, and the outcome was “inactive”.
In the case of `CNC(=O)Oc1cccc2ccccc12`, the outcome is reported as “inactive”.
`CC(C)N1C(=O)c2ccccc2NS1(=O)=O` was tested, and the outcome was “inactive”.
In the case of `Cc1cc(C)nc(Nc2ccccc2)n1`, the outcome is reported as “inactive”.
`CCNC(=O)NC(=O)C(C#N)=NOC` was tested, and the outcome was “inactive”.
For `CC1(C)CON(Cc2ccccc2Cl)C1=O`, the outcome was “inactive”.
In the case of `CCOP(=S)(OCC)Oc1nc(Cl)n(C(C)C)n1`, the outcome is reported as “inactive”.
With `Cc1c(COC(=O)[C@@H]2[C@H](/C=C(\Cl)C(F)(F)F)C2(C)C)cccc1-c1ccccc1` the outcome was “inactive”.
With `CCOc1cc(C(C)(C)C)ccc1C1COC(c2c(F)cccc2F)=N1` (stereo not given) the outcome was “inactive”.
In the case of `N#Cc1c(Cl)cccc1Cl`, the outcome is reported as “inactive”.
In the case of `COC(=O)c1c(C(F)F)nc(C(F)(F)F)c(C2=NCCS2)c1CC(C)C`, the outcome is reported as “inactive”.
For `CCOC(=O)C(C)OC(=O)c1cc(Oc2ccc(C(F)(F)F)cc2Cl)ccc1[N+](=O)[O-]` (stereo not given), the outcome was “inactive”.
With `CCN(CC)C(=O)C(C)Oc1cccc2ccccc12` (stereo not given) the AC50 was 81.2 µM (active).
`Clc1cccc(C(Cl)(Cl)Cl)n1` was tested, and the outcome was “inactive”.
For `CC(C)C1(C)N=C(c2ncccc2C(=O)O)NC1=O` (stereo not given), the outcome was “inactive”.
In the case of `CCCN(CC)CC1COC2(CCC(C(C)(C)C)CC2)O1` (stereo not given), the outcome is reported as “inactive”.
`CSC(=O)c1c(C(F)F)nc(C(F)(F)F)c(C(=O)SC)c1CC(C)C` was tested, and the outcome was “inactive”.
With `CCNP(=S)(OC)O/C(C)=C/C(=O)OC(C)C` (stereo not given) the outcome was “inactive”.
`O=C(O)c1c(Cl)ccc2cc(Cl)cnc12` was tested, and the outcome was “inactive”.
In the case of `CC1(C)C(C=C(Cl)Cl)C1C(=O)OC(C#N)c1cccc(Oc2ccccc2)c1` (stereo not given), the outcome is reported as “inactive”.
`COCC(C)N(C(=O)CCl)c1c(C)csc1C` (stereo not given) was tested, and the outcome was “inactive”.
`CCCCOCN(C(=O)CCl)c1c(CC)cccc1CC` was tested, and the outcome was “inactive”.
In the case of `CCCC(=NOCC)C1=C(O)CC(CC(C)SCC)CC1=O` (stereo not given), the outcome is reported as “inactive”.
In the case of `COc1cc(OC)nc(NC(=O)NS(=O)(=O)c2ncccc2OCC(F)(F)F)n1`, the outcome is reported as “inactive”.
For `CC(C)(C)C(=O)C(Oc1ccc(Cl)cc1)n1cncn1` (stereo not given), the outcome was “inactive”.
For `COC(=O)N(C(=O)N1CO[C@@]2(C(=O)OC)Cc3cc(Cl)ccc3C2=N1)c1ccc(OC(F)(F)F)cc1`, the AC50 was 40 µM (active).
